Measurements as given in PubChem BioAssay (NCATS).
Records with an inconclusive call do not appear. The source made the active and inactive calls. Unless noted, calls follow the shape of the dose curve; as a rule, active = well fitted curve in the direction sought with a large enough effect; inconclusive = small, poorly fitted or top-dose-only effect, or another doubt; inactive = no such curve, though single readings can be large; an effect the other way counts as inactive or inconclusive. Bridge positions count the residues as written; N and C are the ends. Square brackets hold non-standard residues; d marks the D form. Peptide text beside a SMILES is read from it. * marks the point of attachment. Octanoyl(6-Me) = CCC(C)CCCCC(=O)*; Dab = NCC[CH](N)C(=O)O

Columns and labels:
AA1029 = assay: qHTS profiling for inhibitors of Plasmodium falciparum proliferation (AID 504749); also: nearly all actives have a fitted effect of over 60% in size; also: potency is read from the fitted curve at half-maximal effect; conditions: P. falciparum in erythrocytes, SYBR Green DNA, 72 h; series mostly up to 28.7 µM
Method in brief: (§1)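 Fluorescence of SYBR Green-bound parasite DNA, read at 485/535 nm, served as the growth measure. Infected erythrocytes were cultured with compound 72 h; artemisinin (0.29 uM) and DMSO wells defined the normalization range.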

AS120 = assay: as above; conditions: P. falciparum in erythrocytes, SYBR Green DNA, 72 h; series mostly up to 28.7 µM
Method in brief: as §1

ATS189 = assay: as above; conditions: P. falciparum in erythrocytes, SYBR Green DNA, 72 h; series mostly up to 28.7 µM
Method in brief: as §1

ATS95 = assay: as above; conditions: P. falciparum in erythrocytes, SYBR Green DNA, 72 h; series mostly up to 28.7 µM
Method in brief: as §1

CP192 = assay: as above; conditions: P. falciparum in erythrocytes, SYBR Green DNA, 72 h; series mostly up to 28.7 µM
Method in brief: as §1

CP238 = assay: as above; conditions: P. falciparum in erythrocytes, SYBR Green DNA, 72 h; series mostly up to 28.7 µM
Method in brief: as §1

CP247 = assay: as above; conditions: P. falciparum in erythrocytes, SYBR Green DNA, 72 h; series mostly up to 28.7 µM
Method in brief: as §1

CP262 = assay: as above; conditions: P. falciparum in erythrocytes, SYBR Green DNA, 72 h; series mostly up to 28.7 µM
Method in brief: as §1

CP265 = assay: as above; conditions: P. falciparum in erythrocytes, SYBR Green DNA, 72 h; series mostly up to 28.7 µM
Method in brief: as §1

CP269 = assay: as above; conditions: P. falciparum in erythrocytes, SYBR Green DNA, 72 h; series mostly up to 28.7 µM
Method in brief: as §1

CP286 = assay: as above; conditions: P. falciparum in erythrocytes, SYBR Green DNA, 72 h; series mostly up to 28.7 µM
Method in brief: as §1

CP291 = assay: as above; conditions: P. falciparum in erythrocytes, SYBR Green DNA, 72 h; series mostly up to 28.7 µM
Method in brief: as §1

CP335 = assay: as above; conditions: P. falciparum in erythrocytes, SYBR Green DNA, 72 h; series mostly up to 28.7 µM
Method in brief: as §1

GB4 = assay: as above; conditions: P. falciparum in erythrocytes, SYBR Green DNA, 72 h; series mostly up to 28.7 µM
Method in brief: as §1

PC15 = assay: as above; conditions: P. falciparum in erythrocytes, SYBR Green DNA, 72 h; series mostly up to 28.7 µM
Method in brief: as §1

W2 = assay: as above; conditions: P. falciparum in erythrocytes, SYBR Green DNA, 72 h; series mostly up to 28.7 µM
Method in brief: as §1

[1] = biological target: Ubiquitin carboxyl-terminal hydrolase 1 (Homo sapiens) (UniProt O94782); assay: Inhibitors of USP1/UAF1: Pilot qHTS (AID 504865); also: nearly all actives have a fitted effect of over 35% in size; also: potency is read from the fitted curve at half-maximal effect
Ubiquitin carboxyl-terminal hydrolase 1 (Homo sapiens), sequence (O94782 whole entry, looked up): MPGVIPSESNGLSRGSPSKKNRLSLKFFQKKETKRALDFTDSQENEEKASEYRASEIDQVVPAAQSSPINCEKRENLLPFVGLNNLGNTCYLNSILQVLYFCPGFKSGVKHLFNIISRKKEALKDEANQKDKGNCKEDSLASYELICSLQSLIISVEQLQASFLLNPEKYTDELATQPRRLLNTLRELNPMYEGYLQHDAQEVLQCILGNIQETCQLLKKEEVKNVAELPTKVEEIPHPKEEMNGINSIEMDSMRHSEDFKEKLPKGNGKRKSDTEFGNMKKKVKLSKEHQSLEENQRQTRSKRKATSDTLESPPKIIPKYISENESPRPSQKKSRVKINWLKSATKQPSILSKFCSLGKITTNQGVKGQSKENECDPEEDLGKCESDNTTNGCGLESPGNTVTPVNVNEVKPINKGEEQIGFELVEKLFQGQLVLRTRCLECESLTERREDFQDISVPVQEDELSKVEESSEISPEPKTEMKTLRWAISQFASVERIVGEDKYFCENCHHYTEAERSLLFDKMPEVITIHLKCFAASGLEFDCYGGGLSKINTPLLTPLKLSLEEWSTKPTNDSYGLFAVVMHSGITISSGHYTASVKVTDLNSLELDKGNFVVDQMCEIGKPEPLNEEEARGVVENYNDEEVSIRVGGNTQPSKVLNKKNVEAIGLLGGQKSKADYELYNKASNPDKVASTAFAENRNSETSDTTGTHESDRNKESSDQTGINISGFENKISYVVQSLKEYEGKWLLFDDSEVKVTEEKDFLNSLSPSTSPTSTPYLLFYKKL
Method in brief: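 In 50mM HEPES pH 7.8 containing 0.5mM EDTA, 1mM TCEP, 0.1 mg/ml BSA and 0.01% Tween-20, 1nM USP1/UAF1 is exposed to compound for 15 min, then Ub-Rho (150nM final) is added and fluorescence is read over time.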

[2] = Cellular Toxicity (caspase-3) SHSY5Y (AID 657);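 also: cells exposed to compound for 16 hours at 37 °C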
Method in brief: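 qHTS, SH-SY5Y, 1500 cells/well, 5 h pre-incubation 37 °C; compound 16 h 37 °C; Caspase-Glo 3/7 1 h RT; luminescence. Norm.: DMSO = 0, 10 uM staurosporine = 100%. Hill fit → AC50.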

[3] = Cell Viability - Jurkat (AID 426;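 active = dose-dependent loss of cell ATP signal giving a full or clear fitted curve, ranked by lower potency value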;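 also: potency is read from the fitted curve at half-maximal effect; cells exposed to compound for 40 hours at 37 °C before ATP read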); conditions: qHTS
Method in brief: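 Cytotoxicity was scored as loss of cellular ATP, measured by luciferase-based luminescence, in Jurkat clone E6-1 cells after 40 h compound treatment; tamoxifen and doxorubicin served as positive controls.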

[4] = Cell Viability - LYMP2-019 (AID 973);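 also: cells exposed to compound for 24 h at 37 °C; nearly all actives have a fitted effect of over 55% in size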
Method in brief: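 AC50 values come from Hill-equation modelling of qHTS concentration-response curves, where viability is measured as luciferase-based ATP luminescence in the lymphoblastoid line after 24 hr compound exposure in complete culture medium.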

Measured: Potency

CCN1/C(=C/C=C/C=C/c2sc3ccccc3[n+]2CC)Sc2ccccc21
active: AA1029 3.98 µM | AS120 5.01 µM | ATS189 4.47 µM | ATS95 5.01 µM | CP192 5.36 µM | CP238 3.16 µM | CP247 4.47 µM | CP265 5.01 µM | CP269 15.1 µM | CP286 0.708 µM | CP291 13.5 µM | CP335 1.07 µM | GB4 7.57 µM | PC15 4.47 µM | W2 1.51 µM
inactive: CP262

COc1cc(/C=C/C(=O)N2CCC=CC2=O)cc(OC)c1OC
inactive: [1]

c1ccc2scnc2c1
inactive: [2]

CCC(C)CCCCC(=O)NC(CCN)C(=O)NC(C(=O)NC(CCN)C(=O)NC1CCNC(=O)C(C(C)O)NC(=O)C(CCN)NC(=O)C(CCN)NC(=O)C(CC(C)C)NC(=O)C(Cc2ccccc2)NC(=O)C(CCN)NC1=O)C(C)O (configuration not stated) ({Octanoyl(6-Me)}-[Dab]T[Dab][Dab][Dab]FL[Dab][Dab]T; lactam 4-C; configuration not given here)
active: [1] 50.1 µM
not listed: CP265 | [2] | [3] | [4]
inactive: all other assays above

CO/N=C(/C(=O)N[C@@H]1C(=O)N2C(C(=O)O)=CCS[C@H]12)c1csc(N)n1
not listed: [1] | [2] | [3] | [4]
inactive: all other assays above

O=S(=O)(O)c1ccccc1
inactive: [3] > 92 µM | [2] | [4]

CO[C@@H]1[C@@H](OC2OC(C)C(OC3CC(C)(O)C(OC(=O)CC(C)C)C(C)O3)C(N(C)C)C2O)[C@@H](CC=O)C[C@@H](C)C(=O)/C=C\C2O[C@H]2C[C@@H](C)OC(=O)C[C@H]1OC(C)=O (some centres not stated)
active: AA1029 5.01 µM | AS120 10 µM | ATS189 11.2 µM | ATS95 11.2 µM | CP238 10 µM | CP247 11.2 µM | CP265 11.2 µM | CP269 4.78 µM | CP286 4.47 µM | CP291 6.75 µM | CP335 6.75 µM | GB4 13.5 µM | W2 1.69 µM
inactive: [1] | CP192

O=C1CCc2ccccc2O1
inactive: [4]

O[C@@H]([C@H](O)[C@@H](O)CBr)[C@@H](O)CBr
inactive: [2]

CC(C)CN(C[C@@H](OP(=O)(O)O)[C@H](Cc1ccccc1)NC(=O)O[C@@H]1CCOC1)S(=O)(=O)c1ccc(N)cc1
not listed: [2] | [3] | [4]
inactive: all other assays above

CC(=O)O[C@@]12CO[C@@H]1C[C@H](O)[C@@]1(C)C(=O)[C@H](O)C3=C(C)[C@@H](OC(=O)C(O)[C@@H](NC(=O)OC(C)(C)C)c4ccccc4)C[C@@](O)([C@@H](OC(=O)c4ccccc4)[C@H]21)C3(C)C (some centres not stated)
active: AA1029 0.0447 µM | AS120 0.0282 µM | ATS189 0.0355 µM | ATS95 0.0355 µM | CP192 0.0269 µM | CP238 0.0282 µM | CP247 0.0398 µM | CP262 0.0338 µM | CP265 0.0794 µM | CP269 0.0426 µM | CP286 0.0178 µM | CP291 0.0379 µM | CP335 0.0213 µM | GB4 0.0301 µM | PC15 5.62 µM | W2 0.0151 µM
inactive: [1]

CCC(=O)O[C@@H](OP(=O)(CCCCc1ccccc1)CC(=O)N1C[C@H](C2CCCCC2)C[C@H]1C(=O)O)C(C)C (some centres not stated)
not listed: W2 | [2] | [3] | [4]
inactive: all other assays above

CC1(C)S[C@@H]2[C@H](NC(=O)COc3ccccc3)C(=O)N2[C@H]1C(=O)O
not listed: [1] | [2] | [3] | [4]
inactive: all other assays above

CC1CCC(C(C)C)C(OC(=O)c2ccccc2O)C1 (configuration not stated)
not listed: [2] | [3] | [4]
inactive: all other assays above

CC(C)(CO)C(O)C(=O)NCCCC(=O)O (configuration not stated)
active: AS120 0.0071 µM | ATS189 2.82 µM | CP238 17.8 µM | CP247 0.0112 µM | CP265 0.0141 µM | CP269 16.9 µM | CP286 10 µM
inactive: [1] | AA1029 | ATS95 | CP262 | GB4 | PC15

Cc1cc(CC(C)CC(C)(C)C)n(O)c(=O)c1 (configuration not stated)
active: AA1029 3.16 µM | AS120 2.51 µM | ATS189 3.16 µM | ATS95 3.16 µM | CP192 2.39 µM | CP238 2.51 µM | CP247 2.24 µM | CP262 3.38 µM | CP265 2.82 µM | CP269 3.38 µM | CP286 2.82 µM | CP291 1.9 µM | CP335 1.69 µM | GB4 1.51 µM | PC15 5.01 µM | W2 2.13 µM
